# Measured values taken from PubChem BioAssay AID1159580 (chemical genetic matrix, 2015).
# Among all 5,500 compounds or so, about 2,000 (36%) were called active. Not shown: some 18% with an inconclusive outcome. This is one part of the list. Unmarked numbers belong to inactive results. Cut-off read from the data, not from the text of the source: active = normalized growth mostly below about 0.91 (no sharp cut-off); inconclusive = no clear call, values can overlap the other calls; inactive = mostly above about 0.92.
# Experiment: chemical genetic growth profiling, strain panel (AID 1159580);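 note: tested at 20 µM; growth read once vehicle control cultures reached saturation at 30 °C; 1 = growth at the plate median or of vehicle wells; lower values mean less growth of the strain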
# Settings: S. cerevisiae deletion strains, growth OD
structure (smiles),measurement,setting,value
O=C1c2ccc(O)c(O)c2C(=O)c2c(O)ccc(O)c21,normalized growth,"locus YAL021C, strain ccr4, hits give low values",0.241 (active)
same,normalized growth,"locus YAL026C, strain drs2, hits give low values",0.376 (active)
same,normalized growth,"locus YAL030W, strain snc1, hits give low values",0.69 (active)
same,normalized growth,"locus YBL061C, strain skt5, hits give low values",0.548 (active)
same,normalized growth,"locus YBR009C, strain hhf1, hits give low values",0.667 (active)
same,normalized growth,"locus YBR021W, strain FUR4, hits give low values",1.01
same,normalized growth,"locus YBR023C, strain chs3, hits give low values",0.479 (active)
same,normalized growth,"locus YBR171W, strain sec66, hits give low values",0.753 (active)
same,normalized growth,"locus YBR229C, strain ROT2, hits give low values",1.01
same,normalized growth,"locus YBR231C, strain swc5, hits give low values",0.479 (active)
same,normalized growth,"locus YBR279W, strain paf1, hits give low values",0.838 (active)
same,normalized growth,"locus YCL011C, strain gbp2, hits give low values",0.67 (active)
same,normalized growth,"locus YCL016C, strain dcc1, hits give low values",0.695 (active)
same,normalized growth,"locus YCL029C, strain bik1, hits give low values",1
same,normalized growth,"locus YCL069W, strain vba3, hits give low values",0.751 (active)
same,normalized growth,"locus YCR088W, strain abp1, hits give low values",0.781 (active)
same,normalized growth,"locus YDL005C, strain med2, hits give low values",0.879 (active)
same,normalized growth,"locus YDL035C, strain GPR1, hits give low values",1.03
same,normalized growth,"locus YDL040C, strain nat1, hits give low values",0.795 (active)
same,normalized growth,"locus YDL074C, strain BRE1, hits give low values",1
same,normalized growth,"locus YDL101C, strain DUN1, hits give low values",1.01
same,normalized growth,"locus YDL185W, strain tfp1, hits give low values",1.01
same,normalized growth,"locus YDL192W, strain arf1, hits give low values",0.99
same,normalized growth,"locus YDR001C, strain nth1, hits give low values",0.787 (active)
same,normalized growth,"locus YDR069C, strain doa4, hits give low values",0.399 (active)
same,normalized growth,"locus YDR101C, strain arx1, hits give low values",1.01
same,normalized growth,"locus YDR137W, strain rgp1, hits give low values",0.255 (active)
same,normalized growth,"locus YDR159W, strain sac3, hits give low values",0.789 (active)
same,normalized growth,"locus YDR162C, strain NBP2, hits give low values",1.03
same,normalized growth,"locus YDR195W, strain ref2",0.873
same,normalized growth,"locus YDR297W, strain sur2, hits give low values",0.697 (active)
same,normalized growth,"locus YDR318W, strain mcm21, hits give low values",0.992
same,normalized growth,"locus YDR334W, strain swr1, hits give low values",0.424 (active)
same,normalized growth,"locus YDR335W, strain msn5, hits give low values",0.737 (active)
same,normalized growth,"locus YDR388W, hits give low values",0.997
same,normalized growth,"locus YDR392W, strain spt3, hits give low values",0.567 (active)
same,normalized growth,"locus YDR502C, strain sam2, hits give low values",0.991
same,normalized growth,"locus YEL003W, strain gim4, hits give low values",0.675 (active)
same,normalized growth,"locus YEL037C, strain rad23, hits give low values",0.734 (active)
same,normalized growth,"locus YEL061C, strain CIN8 (second series), hits give low values",0.814 (active)
same,normalized growth,"locus YEL061C, strain CIN8, hits give low values",1
same,normalized growth,"locus YER015W, strain faa2, hits give low values",0.493 (active)
same,normalized growth,"locus YER016W, strain bim1, hits give low values",0.705 (active)
same,normalized growth,"locus YER110C, hits give low values",0.991
same,normalized growth,"locus YER111C, strain swi4, hits give low values",0.708 (active)
same,normalized growth,"locus YER155C, strain BEM2 (second series), hits give low values",0.696 (active)
same,normalized growth,"locus YER155C, strain BEM2, hits give low values",1
same,normalized growth,"locus YER167W, strain BCK2, hits give low values",1.02
same,normalized growth,"locus YFR010W, strain ubp6, hits give low values",0.539 (active)
same,normalized growth,"locus YGL078C, strain dbp3, hits give low values",0.982
same,normalized growth,"locus YGL086W, strain mad1, hits give low values",0.989
same,normalized growth,"locus YGL167C, strain pmr1, hits give low values",0.814 (active)
same,normalized growth,"locus YGL173C, strain kem1, hits give low values",0.286 (active)
same,normalized growth,"locus YGL227W, strain vid30, hits give low values",0.83 (active)
same,normalized growth,"locus YGL240W, strain doc1, hits give low values",0.667 (active)
same,normalized growth,"locus YGL248W, strain PDE1, hits give low values",1
same,normalized growth,"locus YGL253W, strain hxk2, hits give low values",0.638 (active)
same,normalized growth,"locus YGR078C, strain PAC10, hits give low values",1.01
same,normalized growth,"locus YGR135W, strain pre9, hits give low values",0.991
same,normalized growth,"locus YGR252W, strain gcn5, hits give low values",0.977
same,normalized growth,"locus YHR013C, strain ard1, hits give low values",0.953
same,normalized growth,"locus YHR027C, strain rpn1, hits give low values",0.401 (active)
same,normalized growth,"locus YHR030C, strain SLT2, hits give low values",1.01
same,normalized growth,"locus YHR079C, strain IRE1 (second series), hits give low values",0.991
same,normalized growth,"locus YHR094C, strain hxt1, hits give low values",0.995
same,normalized growth,"locus YHR129C, strain ARP1, hits give low values",1.01
same,normalized growth,"locus YHR142W, strain chs7, hits give low values",0.451 (active)
same,normalized growth,"locus YHR200W, strain rpn10, hits give low values",0.998
same,normalized growth,"locus YIL066C, strain RNR3, hits give low values",1.03
same,normalized growth,"locus YIL073C, strain SPO22, hits give low values",1.01
same,normalized growth,"locus YIL125W, strain kgd1, hits give low values",0.992
same,normalized growth,"locus YIR030C, strain dcg1, hits give low values",0.988
same,normalized growth,"locus YJL092W, strain hpr5, hits give low values",0.774 (active)
same,normalized growth,"locus YJL095W, strain BCK1 (second series), hits give low values",0.236 (active)
same,normalized growth,"locus YJL095W, strain BCK1, hits give low values",0.998
same,normalized growth,"locus YJL115W, strain asf1, hits give low values",0.816 (active)
same,normalized growth,"locus YJL129C, strain trk1, hits give low values",0.52 (active)
same,normalized growth,"locus YJL134W, strain LCB3, hits give low values",1.01
same,normalized growth,"locus YJL154C, strain vps35, hits give low values",0.782 (active)
same,normalized growth,"locus YJL164C, strain tpk1, hits give low values",0.545 (active)
same,normalized growth,"locus YJL166W, strain qcr8, hits give low values",0.596 (active)
same,normalized growth,"locus YJL168C, strain set2, hits give low values",0.988
same,normalized growth,"locus YJL187C, strain SWE1 (second series), hits give low values",1.01
same,normalized growth,"locus YJR043C, strain POL32, hits give low values",1.03
same,normalized growth,"locus YKL009W, strain mrt4, hits give low values",0.978
same,normalized growth,"locus YKL068W, hits give low values",0.992
same,normalized growth,"locus YKL085W, strain MDH1 (second series), hits give low values",0.99
same,normalized growth,"locus YKL085W, strain MDH1, hits give low values",0.99
same,normalized growth,"locus YKL160W, strain elf1, hits give low values",0.869 (active)
same,normalized growth,"locus YKL190W, strain CNB1, hits give low values",1.01
same,normalized growth,"locus YKR001C, strain vps1, hits give low values",0.985
same,normalized growth,"locus YKR026C, strain gcn3, hits give low values",0.81 (active)
same,normalized growth,"locus YKR091W, strain srl3, hits give low values",0.757 (active)
same,normalized growth,"locus YLL001W, strain dnm1, hits give low values",0.722 (active)
same,normalized growth,"locus YLL026W, hits give low values",0.758 (active)
same,normalized growth,"locus YLL041C, strain sdh2, hits give low values",0.765 (active)
same,normalized growth,"locus YLR027C, strain aat2, hits give low values",0.751 (active)
same,normalized growth,"locus YLR039C, strain RIC1, hits give low values",1.03
same,normalized growth,"locus YLR058C, strain SHM2, hits give low values",1.01
same,normalized growth,"locus YLR102C, strain apc9, hits give low values",0.991
same,normalized growth,"locus YLR221C, strain rsa3, hits give low values",0.668 (active)
same,normalized growth,"locus YLR258W, strain gsy2, hits give low values",0.685 (active)
same,normalized growth,"locus YLR262C, strain YPT6 (second series), hits give low values",0.185 (active)
same,normalized growth,"locus YLR262C, strain YPT6, hits give low values",1.09
same,normalized growth,"locus YLR268W, strain sec22, hits give low values",1.01
same,normalized growth,"locus YLR320W, strain mms22, hits give low values",0.515 (active)
same,normalized growth,"locus YLR330W, strain CHS5, hits give low values",1.01
same,normalized growth,"locus YLR342W, strain FKS1 (second series), hits give low values",1.02
same,normalized growth,"locus YLR342W, strain FKS1, hits give low values",0.532 (active)
same,normalized growth,"locus YLR357W, strain rsc2, hits give low values",0.563 (active)
same,normalized growth,"locus YLR370C, strain arc18, hits give low values",0.577 (active)
same,normalized growth,"locus YLR371W, strain rom2, hits give low values",0.986
same,normalized growth,"locus YLR384C, strain iki3, hits give low values",0.731 (active)
same,normalized growth,"locus YLR418C, strain cdc73, hits give low values",0.978
same,normalized growth,"locus YML016C, strain PPZ1, hits give low values",1.01
same,normalized growth,"locus YML032C, strain rad52, hits give low values",1.01
same,normalized growth,"locus YML120C, strain ndi1, hits give low values",0.768 (active)
same,normalized growth,"locus YML124C, strain tub3, hits give low values",0.988
same,normalized growth,"locus YMR058W, strain fet3, hits give low values",0.459 (active)
same,normalized growth,"locus YMR078C, strain ctf18, hits give low values",0.996
same,normalized growth,"locus YMR125W, strain sto1, hits give low values",0.803 (active)
same,normalized growth,"locus YMR129W, hits give low values",0.756 (active)
same,normalized growth,"locus YMR205C, strain PFK2, hits give low values",0.522 (active)
same,normalized growth,"locus YMR223W, strain ubp8, hits give low values",0.998
same,normalized growth,"locus YMR231W, strain pep5, hits give low values",0.641 (active)
same,normalized growth,"locus YMR307W, strain GAS1, hits give low values",1.07
same,normalized growth,"locus YNL067W, strain RPL9B, hits give low values",0.997
same,normalized growth,"locus YNL071W, strain lat1, hits give low values",0.748 (active)
same,normalized growth,"locus YNL128W, strain TEP1, hits give low values",1.01
same,normalized growth,"locus YNL153C, strain GIM3, hits give low values",0.998
same,normalized growth,"locus YNL209W, strain ssb2, hits give low values",0.29 (active)
same,normalized growth,"locus YNL233W, strain BNI4, hits give low values",1.01
same,normalized growth,"locus YNL248C, strain rpa49, hits give low values",0.66 (active)
same,normalized growth,"locus YNL250W, strain rad50, hits give low values",0.998
same,normalized growth,"locus YNL271C, strain bni1, hits give low values",0.994
same,normalized growth,"locus YNL298W, strain CLA4, hits give low values",0.994
same,normalized growth,"locus YNL307C, strain MCK1, hits give low values",0.994
same,normalized growth,"locus YNL322C, strain KRE1 (second series), hits give low values",0.812 (active)
same,normalized growth,"locus YNR049C, strain mso1, hits give low values",0.785 (active)
same,normalized growth,"locus YNR052C, strain pop2, hits give low values",0.993
same,normalized growth,"locus YOL012C, strain htz1",0.902
same,normalized growth,"locus YOL147C, strain pex11, hits give low values",0.998
same,normalized growth,"locus YOR001W, strain rrp6, hits give low values",0.683 (active)
same,normalized growth,"locus YOR061W, strain CKA2, hits give low values",1.02
same,normalized growth,"locus YOR069W, strain VPS5, hits give low values",1.01
same,normalized growth,"locus YOR070C, strain gyp1, hits give low values",0.71 (active)
same,normalized growth,"locus YOR080W, strain dia2, hits give low values",0.759 (active)
same,normalized growth,"locus YOR083W, strain WHI5, hits give low values",0.57 (active)
same,normalized growth,"locus YOR106W, strain vam3, hits give low values",0.307 (active)
same,normalized growth,"locus YOR136W, strain idh2, hits give low values",1.02
same,normalized growth,"locus YOR144C, strain elg1, hits give low values",0.991
same,normalized growth,"locus YOR184W, strain ser1, hits give low values",0.995
same,normalized growth,"locus YOR265W, strain rbl2, hits give low values",0.683 (active)
same,normalized growth,"locus YOR270C, strain vph1, hits give low values",0.387 (active)
same,normalized growth,"locus YOR290C, strain snf2, hits give low values",0.578 (active)
same,normalized growth,"locus YOR316C, strain cot1, hits give low values",0.996
same,normalized growth,"locus YPL051W, strain arl3, hits give low values",0.416 (active)
same,normalized growth,"locus YPL078C, strain atp4, hits give low values",0.76 (active)
same,normalized growth,"locus YPL106C, strain sse1, hits give low values",0.536 (active)
same,normalized growth,"locus YPL240C, strain hsp82, hits give low values",0.74 (active)
same,normalized growth,"locus YPL241C, strain CIN2, hits give low values",1.01
same,normalized growth,"locus YPR119W, strain clb2, hits give low values",0.989
same,normalized growth,"locus YPR141C, strain kar3, hits give low values",0.991
same,normalized growth,"locus YPR163C, strain tif3, hits give low values",1.01
same,normalized growth,"locus YPR167C, strain met16, hits give low values",0.989
same,normalized growth,"strain wtn01, hits give low values",1.01
